Measurements reported in PubChem BioAssay AID1159580 (chemical genetic matrix, 2015).
Several values for one entry are separate records, joined by “and”; a condition that tells them apart may be missing. Equal values may be shown once. Hit rate of the full screen: of about 5,500 compounds, about 2,000 (36%) were called active. Roughly 18% stayed inconclusive and do not appear here. No stated cut-off is given here; in the data, active means normalized growth mostly below about 0.91 (no sharp cut-off); inconclusive means no clear call, values can overlap the other calls; inactive means mostly above about 0.92. The list shows a part of the results.

Assay: chemical genetic growth profiling, strain panel (AID 1159580);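 further: tested at 20 µM; growth read once vehicle control cultures reached saturation at 30 °C; 1 = growth at the plate median or of vehicle wells; lower values mean less growth of the strain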
Conditions: S. cerevisiae deletion strains, growth OD

Measured: normalized growth

Cc1cc(O)c2c(c1O)C(=O)c1c(O)cc(C)c(O)c1C2=O
inactive: locus YAL013W, strain DEP1, active compounds read low 0.982 | locus YAL021C, strain ccr4, active compounds read low 0.948 | locus YAL026C, strain drs2, active compounds read low 0.969 | locus YAL030W, strain snc1, active compounds read low 0.951 | locus YBL061C, strain skt5, active compounds read low 0.968 | locus YBR009C, strain hhf1, active compounds read low 0.97 | locus YBR021W, strain FUR4, active compounds read low 1.12 | locus YBR023C, strain chs3, active compounds read low 0.983 | locus YBR171W, strain sec66, active compounds read low 0.948 | locus YBR229C, strain ROT2, active compounds read low 0.969 | locus YBR231C, strain swc5, active compounds read low 0.974 | locus YBR279W, strain paf1, active compounds read low 0.989 | locus YCL011C, strain gbp2, active compounds read low 0.939 | locus YCL016C, strain dcc1, active compounds read low 0.978 | locus YCL029C, strain bik1, active compounds read low 0.988 | locus YCL061C, strain MRC1, active compounds read low 0.978 | locus YCL069W, strain vba3, active compounds read low 0.966 | locus YCR088W, strain abp1, active compounds read low 0.98 | locus YDL005C, strain med2, active compounds read low 0.971 | locus YDL035C, strain GPR1, active compounds read low 0.975 | locus YDL040C, strain nat1, active compounds read low 0.991 | locus YDL074C, strain BRE1, active compounds read low 1 | locus YDL101C, strain DUN1, active compounds read low 0.947 | locus YDL134C, strain PPH21, active compounds read low 0.967 | locus YDL185W, strain tfp1, active compounds read low 0.979 | locus YDL192W, strain arf1, active compounds read low 0.987 | locus YDR001C, strain nth1, active compounds read low 0.952 | locus YDR069C, strain doa4, active compounds read low 0.942 | locus YDR101C, strain arx1, active compounds read low 0.993 | locus YDR137W, strain rgp1, active compounds read low 0.877 | locus YDR150W, strain NUM1, active compounds read low 0.989 | locus YDR159W, strain sac3, active compounds read low 0.973 | locus YDR162C, strain NBP2, active compounds read low 0.921 | locus YDR195W, strain ref2 1.04 | locus YDR297W, strain sur2, active compounds read low 0.973 | locus YDR318W, strain mcm21, active compounds read low 0.985 | locus YDR334W, strain swr1, active compounds read low 0.921 | locus YDR335W, strain msn5, active compounds read low 0.961 | locus YDR388W, active compounds read low 0.986 | locus YDR392W, strain spt3, active compounds read low 0.858 | locus YDR502C, strain sam2, active compounds read low 1 | locus YEL003W, strain gim4, active compounds read low 0.956 | locus YEL037C, strain rad23, active compounds read low 0.972 | locus YEL061C, strain CIN8 (second series), active compounds read low 0.97 | locus YEL061C, strain CIN8, active compounds read low 0.97 | locus YER015W, strain faa2, active compounds read low 0.95 | locus YER016W, strain bim1, active compounds read low 0.979 | locus YER110C, active compounds read low 0.992 | locus YER111C, strain swi4, active compounds read low 0.963 | locus YER155C, strain BEM2 (second series), active compounds read low 0.946 | locus YER155C, strain BEM2, active compounds read low 0.996 | locus YER167W, strain BCK2, active compounds read low 1.01 | locus YFR010W, strain ubp6, active compounds read low 0.942 | locus YGL078C, strain dbp3, active compounds read low 0.993 | locus YGL086W, strain mad1, active compounds read low 0.981 | locus YGL167C, strain pmr1, active compounds read low 0.977 | locus YGL173C, strain kem1, active compounds read low 0.946 | locus YGL227W, strain vid30, active compounds read low 0.983 | locus YGL240W, strain doc1, active compounds read low 0.962 | locus YGL248W, strain PDE1, active compounds read low 0.945 | locus YGL253W, strain hxk2, active compounds read low 0.985 | locus YGR078C, strain PAC10, active compounds read low 0.983 | locus YGR135W, strain pre9, active compounds read low 0.988 | locus YGR229C, strain SMI1, active compounds read low 0.992 | locus YGR252W, strain gcn5, active compounds read low 1.16 | locus YHR013C, strain ard1, active compounds read low 0.957 | locus YHR027C, strain rpn1, active compounds read low 0.951 | locus YHR030C, strain SLT2, active compounds read low 0.964 and 0.996 | locus YHR079C, strain IRE1 (second series), active compounds read low 0.985 | locus YHR079C, strain IRE1, active compounds read low 1 | locus YHR094C, strain hxt1, active compounds read low 0.995 | locus YHR129C, strain ARP1, active compounds read low 0.963 | locus YHR142W, strain chs7, active compounds read low 0.964 | locus YHR200W, strain rpn10, active compounds read low 0.994 | locus YIL066C, strain RNR3, active compounds read low 0.939 | locus YIL073C, strain SPO22, active compounds read low 1.3 | locus YIL125W, strain kgd1, active compounds read low 1 | locus YIR030C, strain dcg1, active compounds read low 0.997 | locus YJL092W, strain hpr5, active compounds read low 0.965 | locus YJL095W, strain BCK1 (second series), active compounds read low 0.974 | locus YJL095W, strain BCK1, active compounds read low 0.893 and 0.997 | locus YJL115W, strain asf1, active compounds read low 0.938 | locus YJL129C, strain trk1, active compounds read low 0.891 | locus YJL134W, strain LCB3, active compounds read low 0.977 | locus YJL154C, strain vps35, active compounds read low 0.971 | locus YJL164C, strain tpk1, active compounds read low 0.971 | locus YJL166W, strain qcr8, active compounds read low 0.978 | locus YJL168C, strain set2, active compounds read low 0.969 | locus YJL187C, strain SWE1 (second series), active compounds read low 0.903 | locus YJL187C, strain SWE1, active compounds read low 0.968 | locus YJR043C, strain POL32, active compounds read low 1.02 | locus YJR066W, strain TOR1, active compounds read low 0.926
